HSF-1 act – increases HSF-1 driven luciferase reporter signal | activation, % at 9 µM | 300,000 compounds, 1.7% hits | NIH3T3-HGL HSF-1 luciferase reporter, MG132, 8 h; 100% = twice DMSO control signal;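 active means mean replicate activation of at least 50% with a set share of replicates each reaching 50%; inconclusive means only one of those two conditions met; inactive means mean below 50% and too few replicates reaching it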
HSF1 inhib – HSF1 inhibition | NIH3T3-HGL HSE-luciferase, MG132-induced, luminescence 8 h; stronger effect = lower value | activity change, negative = inhibition, % at 7.5 µM (by protocol) | 300,000 compounds, 0.77% hits | AID 2098;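 active means more than half of replicate wells show activity change below -50%, luminescence cut by over half; inconclusive means some wells, but at most half, below -50%; inactive means no replicate well below -50%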;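 further: luciferase reports HSF-1 transcriptional activity via heat shock element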
esBAF inh – inhibitors of esBAF chromatin remodeling in mouse ES cells | Bmi1-luciferase knock-in reporter, 24 h; 100% = twice the neutral-well signal | reporter increase, % at 12.5 µM | 350,000 compounds, 2% hits | AID 602393; in the data active means activation above about 40%; inconclusive means no clear call, values can overlap the other calls;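 further: a rise in the Bmi1 reporter signal indicates esBAF inhibition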
Wnt bcat act – Wnt/beta-catenin pathway activation; Wnt/beta-catenin reporter cell assay, activator, plate reader; activation, % at 9.35 µM; 300,000 compounds, 1.2% hits; AID 743398; in the data active means activation above about 30%, passing the limit was not always enough; inconclusive means no clear call, values can overlap the other calls
MITF TRPM1 HTS – increases MITF-driven TRPM1 promoter luciferase signal. SK-MEL-5 TRPM1-promoter luciferase, 24 h; % of positive control, neutral wells = 0. activation, % at 12.5 µM. 300,000 compounds, 0.75% hits. AID 588334;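 active means mean activation of at least 80% with every replicate also reaching 80%; inconclusive means mean reaches 80% but some replicate falls short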
Each line names hits and unclear results; the compound was inactive in the other large screens. An excerpt weighted towards active compounds, which were near 3.9% of everything screened.

CCCCn1c(CN2CCN(C(=O)OCC)CC2)nc2c1c(=O)n(C)c(=O)n2C	Wnt bcat act 41.7
Nc1ccc(C(=O)OCCc2ccccc2)cc1	Wnt bcat act 60, MITF TRPM1 HTS 101
Cc1ccc(C)c(-n2ccnc2SCC(=O)Nc2cccc(S(=O)(=O)NC3=NCCC3)c2)c1	Wnt bcat act 47 (no result: HSF-1 act, HSF1 inhib)
CC(=O)c1c(C)nn(C(=O)c2cccs2)c1C	none
CCOc1ccccc1NC(=O)Cn1c(=O)oc2cc(Cl)ccc21	none
COc1ccc2cc(C(=O)/C=C/c3cc(OC)c(O)c(OC)c3)ccc2c1	HSF-1 act inconclusive
C=CCOc1ccc(/C(O)=C2/C(=O)C(=O)N(CCCn3ccnc3)C2c2ccco2)cc1 (centres undefined)	none
COc1ccc(/C=C/C(=O)c2ccc(C)c([N+](=O)[O-])c2)cc1O	HSF-1 act 66.9
COc1cc(/C=N/Nc2nc3ccccc3[nH]2)ccc1O	HSF-1 act 344, esBAF inh 47
Oc1ccc2ccccc2c1CN1CCN(c2ccccc2)CC1	HSF-1 act 375 (no result: Wnt bcat act, MITF TRPM1 HTS)
C[C@H](CO)N1C[C@H](C)[C@@H](CN(C)S(=O)(=O)c2cn(C)cn2)Oc2ccc(NC(=O)CCCCCC(=O)Nc3ccccc3N)cc2C1=O	none (no result: HSF-1 act, HSF1 inhib, Wnt bcat act, MITF TRPM1 HTS)
CN(c1ccccc1)S(=O)(=O)c1ccc(NC(=O)c2ccco2)cc1	none
C[C@H]1CN([C@@H](C)CO)C(=O)c2cccc(NS(C)(=O)=O)c2O[C@H]1CN(C)C	none (no result: HSF-1 act, HSF1 inhib, Wnt bcat act, MITF TRPM1 HTS)
COc1ccc(N/N=C(\C#N)C(=N)N2CCCCC2)cc1	esBAF inh 65
C[C@H](CO)N1C[C@H](C)[C@H](CN(C)Cc2ccccc2)Oc2ccc(NC(=O)Cn3cnnn3)cc2CC1=O	none (no result: HSF-1 act, HSF1 inhib, Wnt bcat act, MITF TRPM1 HTS)
CO[C@@H]1CN(C)C(=O)c2ccc(NC(=O)Nc3ccccc3F)cc2OC[C@H](C)N(CC2CC2)C[C@@H]1C	none (no result: HSF-1 act, HSF1 inhib, Wnt bcat act, MITF TRPM1 HTS)
O=C(C[C@H]1CC[C@@H]2[C@H](COC[C@@H](O)CN2S(=O)(=O)c2cccc(F)c2)O1)Nc1ccc(-c2ccccc2)cc1	none (no result: HSF-1 act, HSF1 inhib, Wnt bcat act, MITF TRPM1 HTS)
COC(=O)c1cc(-c2ccccc2)sc1N	esBAF inh 51
Oc1c(-c2cc(-c3ccco3)[nH]n2)ccc2ccccc12	esBAF inh 65 (no result: Wnt bcat act)
O=C(CSc1ccccn1)c1ccc2c(c1)OCO2	esBAF inh 51, Wnt bcat act 47 (no result: MITF TRPM1 HTS)
N#CCc1ccc(OC(=O)c2cccnc2Cl)cc1	esBAF inh 60, Wnt bcat act 39
Cc1cccc(C(C)C)c1NC(=O)c1ccc(COc2ccc3c(C)cc(=O)oc3c2)cc1	HSF-1 act 66 (no result: esBAF inh)
CCCCN(C)Cc1c(C)[nH]c2ccccc2c1=O	none (no result: esBAF inh)
O=C(Nc1ccc(-c2nc3ccccc3o2)cc1)C1CCCO1 (centres undefined)	none (no result: Wnt bcat act)
O=C(NCCC(=O)N1CCCCCCC1)c1ccc(Br)cc1	none (no result: HSF-1 act, HSF1 inhib)
COc1cc2ccccc2cc1C(=O)Nc1ccc(C)cn1	esBAF inh inconclusive, Wnt bcat act 35
CCOC(=O)c1c(C)[nH]c(C(=O)N/N=C/c2cc([N+](=O)[O-])ccc2O)c1C	HSF1 inhib -59
CCCC#Cc1cnc2c(c1)C(=O)N([C@H](C)CO)C[C@@H](C)[C@H](CN(C)C(=O)c1cccnc1)O2	none (no result: HSF-1 act, HSF1 inhib, Wnt bcat act, MITF TRPM1 HTS)
CC(=O)c1sc(N/N=C/c2cccc(O)c2)nc1C	esBAF inh 63.4, MITF TRPM1 HTS 92.9
Cc1occc1C(=O)N/N=C/c1ccccc1[N+](=O)[O-]	Wnt bcat act 44 (no result: esBAF inh, MITF TRPM1 HTS)
COC(=O)C[C@H]1CC[C@H]2[C@@H](COc3ccc(NC(=O)Cc4cccs4)cc3C(=O)N2C)O1	none (no result: HSF-1 act, HSF1 inhib, Wnt bcat act, MITF TRPM1 HTS)
COCCN(C[C@@H]1[C@@H](c2ccccc2)[C@H](CO)N1C(=O)C1CC1)C(C)=O	none (no result: HSF-1 act, HSF1 inhib, Wnt bcat act, MITF TRPM1 HTS)
CCc1nc2ccccc2n1CCc1ccccc1	none (no result: esBAF inh)
Cc1nc(-c2ccc(C(=O)Nc3ccc(F)cc3)cc2)cs1	HSF-1 act 67, Wnt bcat act 43
CCN(c1ccc(OC)cc1)c1ncnc2nc[nH]c12	HSF1 inhib -63.9
CCCCNC(=O)N(C)c1nc2ccccc2s1	esBAF inh 64
C[C@@H]1CN([C@@H](C)CO)C(=O)c2cc(-c3ccccc3)cnc2O[C@H]1CN(C)Cc1cccnc1	none (no result: HSF-1 act, HSF1 inhib, Wnt bcat act, MITF TRPM1 HTS)
N#CC1=C(N)N(c2ccc(Oc3ccccc3)cc2)C(=O)C1	HSF1 inhib -89
C[C@@H]1CN([C@@H](C)CO)C(=O)Cc2cc(NC(=O)CCCN(C)C)ccc2O[C@H]1CN(C)Cc1ccc(Oc2ccccc2)cc1	none (no result: HSF-1 act, HSF1 inhib, Wnt bcat act, MITF TRPM1 HTS)
O=C(N[C@H]1CC[C@H](CCNS(=O)(=O)c2ccc(Cl)cc2)O[C@H]1CO)c1ccccn1	none (no result: HSF-1 act, HSF1 inhib, Wnt bcat act, MITF TRPM1 HTS)

Bioassay records: PubChem BioAssay, Broad Institute
